Sampled rows, rich in hits. Any-hit rate of the full collection: about 4%.
RAD52 inh – RAD52 DNA annealing inhibitors, primary screen, biochemical, FRET, single point, set 2; DNA repair protein RAD52 homolog (Homo sapiens), P43351; 360,000 tested, 0.46% active; recombinant RAD52 DNA annealing, FRET fluorescence; AID 651710, 2012; inhibition, % at 18.7 µM;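 active means every replicate showing at least 50% inhibition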
Target sequence (P43351 whole entry, looked up): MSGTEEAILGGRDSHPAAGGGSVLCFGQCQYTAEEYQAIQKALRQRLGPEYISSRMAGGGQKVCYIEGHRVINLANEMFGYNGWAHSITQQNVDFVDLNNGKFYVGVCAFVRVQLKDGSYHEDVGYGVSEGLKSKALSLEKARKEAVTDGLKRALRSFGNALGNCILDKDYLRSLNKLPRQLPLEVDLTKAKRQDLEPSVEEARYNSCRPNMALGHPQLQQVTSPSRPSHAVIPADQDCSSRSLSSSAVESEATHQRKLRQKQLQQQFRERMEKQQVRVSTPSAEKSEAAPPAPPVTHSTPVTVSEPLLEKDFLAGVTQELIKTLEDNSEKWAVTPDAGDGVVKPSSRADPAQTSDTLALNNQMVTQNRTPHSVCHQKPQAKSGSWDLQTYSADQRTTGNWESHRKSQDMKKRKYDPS
DENV2 CPE rescue – inhibitors of DENV2 cytopathic effect, primary screen, cell-based, plate reader, single concentration; CPE inhibition, % at 9.99 µM; DENV2-infected cells, cytopathic effect rescue; 350,000 tested, 1.7% active; AID 651640, 2012; in the data active means CPE inhibition above about 20%, passing the limit was not always enough; tested in BHK-21 cells
FGF22 binding – binders of human FGF22 protein, primary screen, FGF22 synaptogenesis inhibitor project, biophysical, thermal shift, single point; Fibroblast growth factor 22 (Homo sapiens), Q9HCT0; recombinant FGF22 thermal shift, SYPRO orange fluorescence; percent of sucrose octasulfate shift, DMSO zero; activity (Tm shift, normalised), % at 9.99 µM; 340,000 tested, 1.5% active;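 active means mean Tm shift, scaled 0 neutral to 100 positive control, at about 1.3% or above, every replicate too, limit read from the data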
Target sequence (Q9HCT0 whole entry, looked up): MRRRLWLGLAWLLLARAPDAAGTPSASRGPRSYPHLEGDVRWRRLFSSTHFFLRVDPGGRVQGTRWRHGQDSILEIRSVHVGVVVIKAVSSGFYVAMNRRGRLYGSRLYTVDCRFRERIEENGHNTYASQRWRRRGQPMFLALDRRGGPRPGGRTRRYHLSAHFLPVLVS
AF4-AF9 inh – inhibitors of AF4 peptide binding to AF9, primary screen, biochemical, AlphaScreen, biotin-AF4 peptide, FLAG-AF9, single point; Protein AF-9 (Homo sapiens), P42568; inhibition, % at 10 µM; 350,000 tested, 0.47% active; AID 651704, 2012;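 active means every replicate reaching a set inhibition limit, whatever the replicate mean, cut at about 25% in these data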
ERAP1 HTS inh – human ERAP1 aminopeptidase inhibitors, primary screen, biochemical, single point, plate reader. 340,000 tested, 0.15% active. inhibition, % at 10.7 µM. recombinant ERAP1, Leu-AMC fluorescence, 60 min;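 active means mean replicate inhibition of at least 30%, or all replicates individually reaching that 30% level; inactive means mean below 30% and not every replicate reaching it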
Numbers stand for hits; 0 = inactive; ? = inconclusive; - = no result given; ! = not confirmed by another sample.

SMILES	RAD52 inh	DENV2 CPE rescue	FGF22 binding	AF4-AF9 inh	ERAP1 HTS inh
Cc1nc(S(=O)(=O)N[C@@H]2CCCN(Cc3cccc(OCCO)c3)C2)cn1C	0	0	0	0	0
CCC1(c2ccccc2)NC(=O)N(CC(=O)Nc2ccccc2C(=O)N2CCCCC2)C1=O (centres undefined)	0	34.8	-	0	0
C[C@H]1CCCCO[C@H](CN(C)C(=O)C2CCCCC2)[C@@H](C)CN([C@@H](C)CO)C(=O)c2cc(NC(=O)Cc3ccccc3)ccc2O1	0	0	0	0	0
CCCCC(CC)C(=O)Nc1cc(C(=O)NCc2ccc(C)cc2)ccc1N1CCC2(CC1)CC(c1ccccc1)=NO2 (centres undefined)	0	0	0	0	0
CCCC(=O)Nc1ccc2c(c1)OC[C@@H](C)N(Cc1cncnc1)C[C@@H](C)[C@@H](OC)CN(C)C2=O	0	0	0	44.5	0
N#C[C@@H]1[C@H](c2ccc(C#Cc3ccccc3F)cc2)[C@@H](CO)N1C(=O)C1CC1	0	81.7	0	0	0
C[C@H](CO)N1C[C@H](C)[C@H](CN(C)C(=O)Nc2ccc(F)cc2)Oc2c(NC(=O)C3CC3)cccc2C1=O	0	35	-	0	0
COc1ccc(CCN2CC(C(=O)NCCc3cn[nH]c3)CCC2=O)cc1 (centres undefined)	0	88	0	0	0
O=C(O)c1ccc(Cn2c(SCc3cc(=O)n4cc(Br)ccc4n3)nc3ccsc3c2=O)cc1	0	0	43.4	0	0
CO[C@H]1CN(C)C(=O)c2cc(NC(=O)C3CCC3)ccc2OC[C@@H](C)N(Cc2ccncc2)C[C@@H]1C	0	52.0	0	0	-
O=C(Nc1ccccc1)N1CCCCN2[C@H](CO)[C@H](c3ccc(-c4ccncc4)cc3)[C@H]2C1	0	38	0	0	0
COCC#Cc1cnc2c(c1)C(=O)N([C@H](C)CO)C[C@@H](C)[C@@H](CN(C)S(=O)(=O)c1cn(C)cn1)O2	0	0	0	0	0
CS(=O)(=O)N1[C@@H](CO)[C@@H](c2ccccc2)C12CN(Cc1cc(F)ccc1F)C2	0	40.1	0	0	0
COc1cccc(-c2cc3nc(NCc4cccnc4)n(C)c(=O)c3s2)c1	0	?	0	0	0
COc1ccc(NC(=O)/C=C/C(=O)O)cc1Cl	0	0	0	0	0
C[C@@H]1CN([C@@H](C)CO)C(=O)c2cc(C#CC(C)(C)O)cnc2O[C@@H]1CN(C)Cc1cncnc1	0	22.7	0	0	0
Cc1[nH]c2ccccc2c1C(=O)CSC(=S)N1CCN(C)CC1	0	55.3	0	0	0
C[C@@H]1CN([C@@H](C)CO)C(=O)c2cc(NC(=O)C3CCCCC3)ccc2O[C@@H](C)CCCCO[C@@H]1CN(C)C(=O)Nc1ccc(C(F)(F)F)cc1	60.5	0	0	0	0
COc1ccc2c3c(n(C)c2c1)[C@@H](CO)N(C(=O)CC1CC1)CC31CCN(C(=O)CC2CC2)CC1	0	0	0	0	0
COCC(=O)Nc1ccc2c(c1)C(=O)N(C)C[C@H](OC)[C@H](C)CN(C(=O)Cc1cccnc1)[C@H](C)CO2	0	0	0	0	0
CCCCCCC12Cc3cc(OC)c(OC)cc3C(O1)C1=C(O2)C(C)(C)CCC1=O (centres undefined)	0	0	43	0	0
C[C@H](CO)N1C[C@H](C)[C@H](CN(C)C(=O)Nc2ccc3c(c2)OCO3)Oc2ccc(NC(=O)CCCCCC(=O)Nc3ccccc3N)cc2C1=O	0	48	0	0	0
O=C(C[C@H]1C[C@@H]2c3cc(NC(=O)NC4CCCCC4)ccc3O[C@@H]2[C@@H](CO)O1)NCC(F)(F)F	0	0	0	0	0
CC(C)NC(=O)N1CCCCN2[C@@H](CO)[C@@H](c3ccc(C#CC4CC4)cc3)[C@@H]2C1	0	39.9	0	0	0
COc1ccc2cc(-c3[nH]ncc3CN3CCCN(c4ccccc4)CC3)ccc2c1	0	0	43.8	0	0
SMILES	RAD52 inh	DENV2 CPE rescue	FGF22 binding	AF4-AF9 inh	ERAP1 HTS inh
C[C@H]1CCCCO[C@@H](CN(C)Cc2ccc(C(F)(F)F)cc2)[C@@H](C)CN([C@@H](C)CO)C(=O)c2cc(NC(=O)c3ccccc3)ccc2O1	0	23.1	0	0	0
COc1ccccc1S(=O)(=O)N[C@H]1CC[C@H](CCn2cc(C3CC3)nn2)O[C@H]1CO	0	0	0	0	0
COc1ccc(S(=O)(=O)N(C)C[C@H]2Oc3cc(C#CC4CC4)ccc3S(=O)(=O)N([C@@H](C)CO)C[C@H]2C)cc1	0	0	0	0	0
C[C@H](CO)N1C[C@H](C)[C@H](CN(C)Cc2cncnc2)Oc2ncc(C#CC(C)(C)O)cc2C1=O	0	0	0	0	0
Cc1nc2ncccn2c1-c1csc(Nc2ccccc2)n1	0	0	0	0	0
Cc1ccnc(Nc2nc(-c3ccc(O)c(O)c3)cs2)c1	0	0	0	40.9	0
CCCC(=O)N1CC2(CN(C(=O)NC(C)C)C2)c2c(n(C)c3cc(OC)ccc23)[C@H]1CO	0	0	0	0	0
C[C@@H]1CCCCO[C@H](CN(C)Cc2ccc3c(c2)OCO3)[C@@H](C)CN([C@H](C)CO)C(=O)c2cc(NC(=O)Nc3ccc4c(c3)OCO4)ccc2O1	0	0	0	0	0
COCC(C)n1c(C)cc(C(=O)COC(=O)/C=C/c2cccc(F)c2)c1C (centres undefined)	0	0	43	0	0
C/C(=N\NC(=O)c1cccc(S(=O)(=O)N2CCOCC2)c1)c1ccc(O)cc1	0	?	0	0	0
Cc1ccc(S(=O)(=O)Nc2ccc3c(c2)CC(=O)N([C@H](C)CO)C[C@@H](C)[C@@H](CN(C)C(=O)Nc2cccc4ccccc24)O3)cc1	0	0	0	0	0
CCC(=O)N(C)C[C@H]1Oc2cc(C#Cc3ccncc3)ccc2S(=O)(=O)N([C@H](C)CO)C[C@H]1C	0	0	0	0	0
COc1ccc2c3c(n(C)c2c1)[C@@H](CO)NCC31CN(C(C)=O)C1	-	0	-	0	-
CO[C@@H]1CN(C)C(=O)c2ccc(NS(C)(=O)=O)cc2OC[C@@H](C)NC[C@H]1C	0	0	0	0	0
COc1ccccc1CN1CC2(C1)[C@H](c1ccccc1)[C@H](CO)N2Cc1ccccc1	0	0	0	0	0
C=CC[C@@H](CC(=O)NCCO)C(=O)N[C@@H](C)COC(=O)[C@H](CC=C)CC(=O)OC(C)(C)C	0	46	0	0	0
CCC(=O)N[C@@H]1C=C[C@@H](CC(=O)NCCN2CCCCC2)O[C@H]1CO	0	0	0	0	0
C[C@@H]1CN([C@H](C)CO)C(=O)c2cc(C3=CCCC3)cnc2O[C@@H]1CN(C)Cc1ccccc1F	0	0	0	0	0
CC1(C)CC(=O)C2=C(C1)Nc1ccccc1NC2c1ccc(F)c(F)c1 (centres undefined)	0	22.7	0	0	0
C[C@@H]1CCCCO[C@@H](CN(C)S(=O)(=O)c2ccc(Cl)cc2)[C@@H](C)CN([C@@H](C)CO)C(=O)c2cc(NC(=O)CCCN(C)C)ccc2O1	0	0	0	0	0
C[C@H]1CN([C@@H](C)CO)C(=O)Cc2cc(NC(=O)C3CCCCC3)ccc2O[C@H]1CN(C)S(=O)(=O)c1ccccc1	0	0	0	0	0
COc1cccc(C(=O)NCC(=O)OCC(=O)Nc2ncc(Cl)cc2Cl)c1	0	0	-	0	0
